From PubChem BioAssay
IL-1B inflam inh = blocks inflammasome-driven IL-1 beta release; THP-1 LPS/ATP IL-1B secretion, AlphaLISA, 16 h; stronger effect = lower value; activity change, % at 57.5 µM; 360,000 tested, 4.7% active; AID 743279; in the data active = activity change below about -50%; inconclusive = mostly about -30% to -49%; note: % is set by controls: 0 for no effect and ±100 for the full control effect
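THP-1 cells pretreated 1 hr with compounds (up to 57.5 uM final), then stimulated with LPS (250 ng/mL final) plus ATP (1.25 mM final); secreted IL-1B measured by AlphaLISA after 16 hr, decreased signal indicating inhibition.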
Vif-A3G inh = Vif-A3G binding inhibition. Q9HC16. HeLa A3G-eYFP + Vif (tagged APOBEC3G with the HIV-1 protein that degrades it), YFP fluorescence, overnight. Potency, µM (highest dose often 46.1 µM), without a hit: at the highest dose activity, negative = active, hits mostly inhibitors. 410,000 tested, 0.076% active. AID 602310; note: potency is the fitted concentration of half-maximal effect; % is set by controls: 0 for no effect and ±100 for the full control effect; nearly all actives have a fitted effect of over 60% in size
Target sequence (Q9HC16 whole entry, looked up): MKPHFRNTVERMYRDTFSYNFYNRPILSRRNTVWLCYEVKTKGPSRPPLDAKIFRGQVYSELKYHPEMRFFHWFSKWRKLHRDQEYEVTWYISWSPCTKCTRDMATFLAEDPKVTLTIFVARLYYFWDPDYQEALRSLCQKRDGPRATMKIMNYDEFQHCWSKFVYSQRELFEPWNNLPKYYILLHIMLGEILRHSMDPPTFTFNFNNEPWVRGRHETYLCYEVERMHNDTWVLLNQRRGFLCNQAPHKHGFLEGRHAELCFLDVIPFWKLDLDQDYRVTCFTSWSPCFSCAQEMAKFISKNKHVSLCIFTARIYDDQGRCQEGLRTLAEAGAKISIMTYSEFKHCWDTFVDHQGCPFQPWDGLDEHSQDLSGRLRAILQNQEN
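HeLa cells stably expressing Vif and C-terminally eYFP-tagged A3G, seeded overnight at 37 deg C, then exposed to compound by pintool overnight at 37 deg C. Rise in yellow fluorescence (Ex 488/Em 500-530, Acumen) marks blocked Vif-driven A3G degradation.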
MCF10A rerep = DNA re-replication induction in MCF 10a cells | MCF 10A DNA re-replication, Hoechst nuclear intensity, 48 h | Potency, µM (top dose mostly 46.1 µM), for inactives: at the highest dose activity, positive = re-replication, hits mostly activators | 350,000 tested, 2.9% active; note: potency is the fitted concentration of half-maximal effect; % of control where 0% means no effect; nearly all actives have a fitted effect of over 50% in size
Giardia killer = kills Giardia lamblia; Giardia lamblia trophozoite viability; activity change, % at 7.66 µM, hits read low; 340,000 tested, 0.15% active; in the data active = activity change below about -80%; inconclusive = between about -30% and that limit;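 note: parasites exposed to compound for two days anaerobically before the ATP read; % is set by controls: 0 for no effect and ±100 for the full control effect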
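Trophozoites 100 cells/well + cpd; 48 hrs, 37 deg C, anaerobic. ATPLite 1-Step added, 15-30 min RT, luminescence read (ATP-based viability).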
SW480 rerep = induces DNA re-replication in SW480 colon adenocarcinoma cells; SW480 DNA re-replication, Hoechst DNA content imaging, 48 h; Potency, µM (highest dose often 46.1 µM), for the others: at the highest dose re-replication activation, usual class: activators; 340,000 tested, 1.8% active; note: potency is the fitted concentration of half-maximal effect; % of control where 0% means no effect; nearly all actives have a fitted effect of over 55% in size
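Treated cells incubate 48 hr (37 C, 5% CO2), are stained 40 min with Hoechst, and nuclear fluorescence is enumerated; a rise in nuclei with high DNA signal marks re-replication.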
Vif-APOBEC3F blk = blocks the Vif interaction with APOBEC3F. AID 602313. Potency, µM (doses to about 46.1 µM), for the others: top-dose activity, negative = active. HeLa A3F-eYFP + Vif (tagged APOBEC3F with the HIV-1 protein that degrades it), YFP fluorescence increase. 390,000 tested, 0.2% active; note: potency is the fitted concentration of half-maximal effect; % of control where 0% means no effect; nearly all actives have a fitted effect of over 65% in size
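HeLa cells stably expressing Vif plus C-terminally eYFP-tagged A3F were seeded, incubated overnight at 37 deg C, dosed with compound, incubated overnight again at 37 deg C. Yellow fluorescence (Ex 488/Em 500-530) reported blocked Vif-mediated A3F-eYFP degradation.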
* hit, by the source's call; ? = inconclusive; · = not tested or not shown. Shown are actives, neighbours in structure and some others; about 6.9% of the full set was active somewhere. Unless noted, calls come from the whole dose curve; as a rule, active = well fitted curve in the direction sought with a large enough effect; inconclusive = small, poorly fitted or top-dose-only effect, or another doubt; inactive = no such curve, though single readings can be large; an effect the other way counts as inactive or inconclusive.

SMILES	IL-1B inflam inh	Vif-A3G inh	MCF10A rerep	Giardia killer	SW480 rerep	Vif-APOBEC3F blk
Cc1cc2nn(-c3ccc(F)cc3)nc2cc1N	31	-5%	21µM*	-9	21µM*	-5%
CNC(=O)CC1C(=O)N(c2ccc(Cl)cc2)C(=S)N1CCc1ccc(OC)c(OC)c1 (stereo not given)	-50*	-4%	?	-4	?	-12%
COc1cc(C(C)=O)ccc1OCC(=O)N1CCC(Cc2ccccc2)CC1	-10	-1%	·	·	·	1%
CC(C)C1CC(CCNCc2ccc3c(c2)OCO3)(c2ccccc2)CCO1 (stereo not given)	-69*	-2%	?	-1	?	9%
Cc1cccc(NC(=O)CCc2ccccc2)c1	-14	-3%	2%	2	0%	9%
C=CC[C@H](CC(=O)NCCO)C(=O)N[C@H](COC(=O)[C@@H](CC=C)CC(=O)OC(C)(C)C)Cc1ccccc1	8	1%	-5%	-16	-9%	5%
CCOc1ccccc1C(=O)Nc1ccc(S(=O)(=O)Nc2ncccn2)cc1	·	8%	·	·	·	0%
Cc1ccc(CCNC(=O)c2cc3c(s2)-c2c(C)cccc2OC3)cc1	·	-3%	·	·	·	1%
CC(C)C[C@@H](CN1CCC[C@@H]1CN1C(=O)C(=O)NC[C@@H]1Cc1ccccc1)N1C[C@H](Cc2ccc(O)cc2)N(CC2CCCCCC2)C(=O)C1=O	-72*	-3%	?	4	?	-16%
CCOC(=O)CSC1=C(C#N)C(c2ccc(Cl)cc2)CC(=O)N1 (stereo not given)	-5	0%	2%	-11	9%	-5%
Cc1ccc(C)c(N2CCN(S(=O)(=O)c3ccc(C(=O)N(C)C)s3)CC2)c1	·	8%	·	·	·	6%
Cc1c(Cl)ccc2c(C(O)CBr)cc(-c3ccccc3)nc12 (stereo not given)	-86*	-12%	21µM*	2	?	-1%
CC(=O)N1N=C(c2ccc(C)cc2)CC1c1ccco1 (stereo not given)	-20	4%	?	-1	-10%	16%
Cc1nc(N2CCOCC2)c2c(C)c(C(=O)Nc3ccc(F)cc3F)sc2n1	-68*	-3%	12%	10	-1%	3%
Cc1c(NC(=O)COC(=O)c2cc3c4ccccc4n(C)c3s2)c(=O)n(-c2ccccc2)n1C	-55*	1%	2%	31	2%	4%
C#Cc1ccc([C@H]2C=C(C(=O)N3CCN(Cc4ccc5c(c4)OCO5)CC3)O[C@@H](OCC)[C@@H]2CCCO)cc1	-50*	-4%	24%	6	1%	-1%
CCc1ccc(-n2nc3ccc(NC(=O)COc4ccc(OC)cc4)cc3n2)cc1	·	5%	·	·	·	-16%
COc1cccc(-c2nnc3sc(C4CCCCC4)nn23)c1	-93*	1%	?	-18	6%	17%
NC(=O)C1CCN(c2nc3ccccc3nc2NS(=O)(=O)c2ccc(Br)cc2)CC1	-1	-1%	0%	-21	-3%	25µM*
O=C(CNC(=O)c1ccccc1Cl)N/N=C/c1ccc([N+](=O)[O-])s1	-56*	-6%	-3%	?	?	-1%
COc1ccc(-c2ccoc2)cc1C1C2C=CCC(C)C2C(=O)N1Cc1ccccc1 (stereo not given)	·	?	·	-3	·	·
CN(C)C1CCC(CC2CCc3ccccc32)CC1 (stereo not given)	·	-2%	·	·	·	·
Cc1ccc(CNC(=O)Cn2nc(N3CCN(c4ccccc4)CC3)ccc2=O)cc1	·	-1%	·	·	·	0%
CN1CCN(c2ccc(NC(=S)NC(=O)/C=C/c3ccco3)cc2)CC1	-96*	12%	?	16	-1%	-22%
Cc1c(C#N)c(NC(=O)CCl)n(Cc2ccc(F)cc2)c1C	-77*	?	?	-9	?	1%
O=C(COc1ccc(Br)cc1Br)NC1CCCC1	-22	-8%	-6%	51	?	-2%
Cc1nnc(N2CCN(c3ccc(Cl)cc3)CC2)c2c1nnn2Cc1ccc(F)cc1	·	7%	·	·	·	-3%
Cc1ccc2c(c1)-c1nc(-c3ccc4c(c3)NC(=O)CO4)cc(-c3ccc(Cl)cc3)c1CO2	·	3%	·	·	·	-9%
COCCNc1oc(/C=C/c2cccs2)nc1S(=O)(=O)c1ccccc1	-20	-5%	·	·	·	-1%
